Data reported in PubChem BioAssay AID1893 (NMMLSC, 2009).
Among all 5,900 compounds or so, about 120 (2%) were called active. Cut-off read from the data, not from the text of the source: active = percent response mostly above about 71% (no sharp cut-off); inactive = mostly below about 38%. Only a sample is shown.

These compounds were tested on MEKK2 (MAP3K2) mutant PB1 domain binding MEK5, human (assay: mutant MEKK2 PB1-MEK5 binding signal retest – biochemical, single concentration, multiplex bead flow cytometry, confirmation (AID 1893;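 note: higher means compound restores mutant binding toward wildtype level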)). Conditions: Alexa488-MEK5 binding to MEKK2 mutant, at 10 µM, hits give high values.

Percent response, inactive:
Cc1nc2cc(S(=O)(=O)C(F)(F)F)ccc2s1 -1%
COc1ccc(CC(=O)N2N=C(C)CC2(O)C(F)(F)F)cc1 (stereo not drawn) -3%
CC(=O)Nc1ccc(N2CCOCC2)c(C(=O)Nc2cccc(C)c2)c1 3%
COc1ccc(CNC(=O)C2CCN(S(C)(=O)=O)CC2)cc1 4%
CN1CCN(/N=C/c2ccc(C#N)cc2)CC1 -4%
CN(C)CC(O)COc1ccc(C(C)(C)c2ccc(OCC(O)CN(C)C)cc2)cc1 (stereo not drawn) 48%
C=CCn1c(P(C)(=O)O)nc2ccccc21 -4%
Cn1ccc(=Nc2ccc(NC(=O)c3ccc(N=c4ccn(C)c5ccc([N+](=O)[O-])cc45)cc3)cc2)cc1 28%
C=CCN(CC=C)S(=O)(=O)c1ccc(C(=O)Nc2sc3c(c2C(N)=O)CCCCC3)cc1 1%
N=c1c2c(-c3ccccc3)c(-c3ccccc3)n(Cc3ccccc3)c2ncn1CCCO 21%
O=C1NCC(=O)N(Cc2ccccc2)/C1=C/c1ccccc1 -16%
COc1ccc(C(=O)NCC(=O)N/N=C/c2ccc([N+](=O)[O-])o2)cc1OC -10%
Cc1ccc(CNC(=O)Cn2c(=O)c3sccc3n(Cc3cccc([N+](=O)[O-])c3)c2=O)cc1 2%
COc1ccccc1OCCNCC(O)COc1cccc2[nH]c3ccccc3c12 (stereo not drawn) 34%
O=c1[nH]c(=S)[nH]c2[nH]c(=S)[nH]c12 -2%
CCOC(=O)c1c(-c2ccccc2)csc1NC(=S)NC(=O)c1ccccc1 0%
CCO[C@H]1OC(C(=O)N2CCOCC2)=C[C@@H](c2ccc3c(c2)OCO3)[C@@H]1CCCO 4%
O=C(NC1CCN(Cc2ccccc2)CC1)c1ccc(Oc2cc(Cl)cc(Cl)c2)o1 10%
O=C(NCc1ccccc1Cl)NC(=O)c1csc([N+](=O)[O-])c1 1%
O=C(O)/C=C\C(=O)Nc1ccc(OCc2ccccc2)cc1 -4%
CC(C)(C)NC(=O)Cn1cnc([N+](=O)[O-])n1 -7%
Cc1nn(-c2ccccc2)c(NC(=O)c2cccs2)c(-c2ccc(Cl)cc2)c1=O -4%
Cc1cc(Cl)ccc1OCc1nc(-c2ccncc2)no1 -15%
Cc1cccn2c(=O)c(/C=C3\SC(=S)N(CC(C)C)C3=O)c(NCCCOC(C)C)nc12 -25%
COC(=O)C1=NN(c2ccccc2)C2C(=O)N(c3ccccc3OC)C(=O)C12 (stereo not drawn) -1%
Cc1c(-c2ccccc2)cn2c1-c1ccc(C)n1CC2 0%
CCCN(CCC)c1nc2c(C)cccn2c(=O)c1/C=C1/SC(=S)N(Cc2ccco2)C1=O -17%
O=C(O)c1cccnc1NC1CCCC1 13%
CCCc1nnc(SCC(=O)N2C(C)CCCC2C)n1CC (stereo not drawn) 10%
C/C=C/c1ccc(OCCCCN2CCC(C)CC2)c(OC)c1 4%
CNC(C)C#Cc1ccc2sc3cc(OC)c(OC)cc3c(=O)c2c1 (stereo not drawn) 16%
Cc1cc(C(=O)OCC(=O)N2c3ccccc3NC(=O)C2(C)C)c(C)n1-c1ccccc1 1%
Cc1ccc(NC(=O)COc2ccc(-n3ccnc3)cc2)cc1Cl 21%
Cc1ccc(C(=O)NC(=S)Nc2ccc3[nH]c(=O)[nH]c3c2)cc1C 4%
O=C1Nc2ccc(Br)cc2/C1=N/N=C/C1=C(N2CCOCC2)C(=C\c2ccccc2)/CC1 -20%
C#CCOCCOCCOCCNc1nc(N2CCN(C(=O)[C@H](CCCCN)n3cc([C@@H](N)C(C)CC)nn3)CC2)nc(N2CCN(C(=O)[C@H](Cc3ccc(O)cc3)n3cc([C@@H](N)C(C)CC)nn3)CC2)n1 (stereo partly drawn) 52%
COc1ccc(S(=O)(=O)Nc2ccc3oc(C)c(C(C)=O)c3c2)cc1 -3%
O=C(Cc1cccs1)N/N=C/c1ccc(OCc2ccccc2)cc1 3%
N#C/C(=C\C1=C(N2CCOCC2)C(=C\c2ccccc2)/CC1)C(=O)Nc1ccccc1F -38%
Cc1cc(C)nc(-n2ncc3c2CC(c2ccc(C(C)C)cc2)CC3=O)n1 (stereo not drawn) 0%
Cc1ccc(Nc2nc(CSc3nnc(-c4ccncc4)n3-c3ccccc3C)cs2)cc1 1%
COc1ccc(N2CCN(Cc3nnc(-c4ccccc4)o3)CC2)cc1 -5%
Cc1nc(N=C(N)N)nc2c(C)cccc12 10%
Cn1c(=NC(=O)CSCC(=O)N2CCOCC2)sc2ccccc21 -15%
Cc1cc(C)c(NC(=O)C[N+](C)(C)CC(O)COc2cccc3ccccc23)c(C)c1 (stereo not drawn) 35%
CCCCn1c(SCC(=O)NCCc2ccc(OC)c(OC)c2)nc2c1c(=O)n(C)c(=O)n2C 0%
CCOc1cc(C(=O)OCC(=O)Nc2cccc(C)c2)ccc1OCC(=O)N1CCOCC1 0%
COc1ccccc1N1CCN(CCCCOc2ccc(F)cc2)CC1 0%
Cc1ccc(S(=O)(=O)NC(=O)N2CCCC(C)(C)C2)cc1 -1%
O=C(O)c1cc(Cl)c(Cl)cc1C(=O)Nc1cccc2ncccc12 -2%
COc1ccc(-c2[nH]ncc2CN(C)Cc2c(C)n[nH]c2C)c(OC)c1 11%
CCN1CCN(c2nc(Nc3cc(OC)ccc3OC)nc(Nc3cc(OC)ccc3OC)n2)CC1 25%
C=CCn1c(=S)sc2c(=O)[nH]c(C)nc21 1%
O=C(NC1CCN(Cc2ccccc2)CC1)c1cc(Br)c(Br)[nH]1 18%
CC(=O)Nc1ccc(-c2nc3ccccc3o2)cc1 -2%
Cc1c(C#N)c2ncn(CC#N)c(=O)c2n1-c1ccccc1 -7%
O=C(NCC1CCCCC1)c1cc(S(=O)(=O)N2CCCCC2)ccc1N1CCOCC1 -16%
COc1cc(/C=C2\SC(=S)N(Nc3ncc(C(F)(F)F)cc3Cl)C2=O)cc(OC)c1OC -10%
